Compounds without any hit were thinned out: in the full panel of roughly 83,000, 20% have a hit.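 96-well plates, one dose, 48 hours. Percent growth reported; active if below 10.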 The source made the active and inactive calls.

The experiment has as its system HT29 colon. Put plainly: NCI-60 one-dose screen, 48 h (100 = growth as untreated, 0 = no growth, -100 = all killed). Particulars: 10 µM unless noted.
As for `CC(C)(C)C(=O)/C=C/c1ccc([N+](=O)[O-])cc1`, the growth was 50.2% (inactive). On to `N#Cc1c(-c2ccccc2)nc2c(c(-c3ccccc3)nn2-c2ccccc2)c1-c1ccc(N2CCOCC2)cc1`, for which the growth was 52.4% (inactive). Next, `Cc1ccc(C)n1/C=C/n1c(C)ccc1C`: 102% (inactive). As to `CN(C)Cc1ccc(C(=O)Nc2ccc3ncnc(Nc4ccc(Oc5cccc(F)c5)c(Cl)c4)c3c2)cc1`, the growth was -35.4% (active).

Consider `O=c1[nH]cnc2c1C(c1ccc(Br)cc1)c1sc3c(F)cccc3c1O2` (stereo not drawn), for which the growth is 104% (inactive). Next, `CS(=O)(=O)Nc1cncc(-c2ccc3ncnc(Nc4ccc(F)c(Cl)c4)c3c2)c1`: 20.7% (inactive). As to `Cc1cc(N2CCN(C)CC2)nc(NCc2cc(Nc3ccnc4cc(Cl)ccc34)ccc2F)n1`, the growth was -56.1% (active).

In the case of `COc1ccc(-c2ccc(=O)oc2C#Cc2cc(OC)c(OC)c(OC)c2)cc1O`, the growth was -9.43% (active). The figure for `COc1cc(/C=C2\C(=O)N(c3c(Cl)cccc3Cl)c3ccccc32)cc(OC)c1OCCCCCCn1c2ccccc2c(=O)c2ccccc21` is 103% (inactive); for `CC/C=C1/C(=O)C=C[C@@H]1C/C=C\CCCC(=O)OC` it is 24.8% (inactive); for `COc1ccc2c(c1)c(-c1nonc1-c1cn(C)c3ccc(OC)cc13)cn2C` it is 13.1% (inactive).

Regarding `C=C1C(=O)O[C@H]2[C@H]1CC/C(COC(=O)/C=C\C(=O)NCc1ccc(Cn3c(=O)sn(-c4ccccc4)c3=O)cc1)=C\CC[C@@]1(C)O[C@@H]21`, the growth is 50.8% (inactive). For the compound `Cc1nn(-c2ccccc2)c(/N=C/N(C)C)c1/C=C/C(=O)c1ccc(Cl)cc1`, the growth is 95.4% (inactive).
